Assay outcomes (PubChem BioAssay)
GPT2 inhibitor: blocks human glutamate pyruvate transaminase 2; Q8TD30; Recombinant GPT2, coupled pyruvate oxidase/HRP Amplex Red fluorescence; Potency, µM (doses to about 57.7 µM), without a hit: top-dose activity change, negative = inhibition, actives largely listed as inhibitors; 100,000 tested, 0.25% active; AID 1671188; note: % is set by controls: 0 for no effect and ±100 for the full control effect; nearly all actives have a fitted effect of over 60% in size
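Inhibition is scored from Amplex Red fluorescence generated when pyruvate oxidase and HRP act on pyruvate released by GPT2. Reactions contain 10ng/uL enzyme, 250uM a-KG and 2mM L-alanine and run 30 min at room temperature.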
HEK cytotox: cytotoxic compounds in HEK 293 cells; 94,000 tested, 6.6% active; HEK 293 viability, ATP luminescence (CellTiter-Glo), 48-72 h; Potency, µM (titrated, usually from 115 µM), inactives show at the top dose activity change, negative = cytotoxicity, hits mostly inhibitors; note: % is set by controls: 0 for no effect and ±100 for the full control effect; nearly all actives have a fitted effect of over 60% in size
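Pintool-delivered compounds were incubated with HEK 293 cells (250 cells/well) at 37 degree Celsius for 48 or 72 hr. ATP-dependent luminescence (CellTiter-Glo) then reported remaining viable cells.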
NIH3T3 tox: NIH 3T3 cell cytotoxicity. NIH 3T3 viability, CellTiter-Glo ATP luminescence, 48-72 h. Potency, µM (doses to about 96.7 µM), without a hit: top-dose activity change, negative = cytotoxicity, hits mostly inhibitors. AID 1345082. 94,000 tested, 4.3% active; note: % is set by controls: 0 for no effect and ±100 for the full control effect; nearly all actives have a fitted effect of over 55% in size
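First NIH 3T3 cells are plated at 400 cells/well; next compound is pinned in; then plates incubate 48 or 72 hr at 37 °C; finally CellTiter-Glo is added and luminescence read after 10 min.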
hNpr1 antagonist: human Npr1 receptor antagonism. P16066. HEK293 hNpr1 GloSensor cGMP, ANP-stimulated luminescence. Potency, µM (highest dose often 46.3 µM), inactives show top-dose activity change, negative = inhibition, usual class: inhibitors. 76,000 tested, 1.6% active. AID 1347048; calls by dose curve; note: % is set by controls: 0 for no effect and ±100 for the full control effect; nearly all actives have a fitted effect of over 60% in size
Target sequence (P16066 whole entry, looked up): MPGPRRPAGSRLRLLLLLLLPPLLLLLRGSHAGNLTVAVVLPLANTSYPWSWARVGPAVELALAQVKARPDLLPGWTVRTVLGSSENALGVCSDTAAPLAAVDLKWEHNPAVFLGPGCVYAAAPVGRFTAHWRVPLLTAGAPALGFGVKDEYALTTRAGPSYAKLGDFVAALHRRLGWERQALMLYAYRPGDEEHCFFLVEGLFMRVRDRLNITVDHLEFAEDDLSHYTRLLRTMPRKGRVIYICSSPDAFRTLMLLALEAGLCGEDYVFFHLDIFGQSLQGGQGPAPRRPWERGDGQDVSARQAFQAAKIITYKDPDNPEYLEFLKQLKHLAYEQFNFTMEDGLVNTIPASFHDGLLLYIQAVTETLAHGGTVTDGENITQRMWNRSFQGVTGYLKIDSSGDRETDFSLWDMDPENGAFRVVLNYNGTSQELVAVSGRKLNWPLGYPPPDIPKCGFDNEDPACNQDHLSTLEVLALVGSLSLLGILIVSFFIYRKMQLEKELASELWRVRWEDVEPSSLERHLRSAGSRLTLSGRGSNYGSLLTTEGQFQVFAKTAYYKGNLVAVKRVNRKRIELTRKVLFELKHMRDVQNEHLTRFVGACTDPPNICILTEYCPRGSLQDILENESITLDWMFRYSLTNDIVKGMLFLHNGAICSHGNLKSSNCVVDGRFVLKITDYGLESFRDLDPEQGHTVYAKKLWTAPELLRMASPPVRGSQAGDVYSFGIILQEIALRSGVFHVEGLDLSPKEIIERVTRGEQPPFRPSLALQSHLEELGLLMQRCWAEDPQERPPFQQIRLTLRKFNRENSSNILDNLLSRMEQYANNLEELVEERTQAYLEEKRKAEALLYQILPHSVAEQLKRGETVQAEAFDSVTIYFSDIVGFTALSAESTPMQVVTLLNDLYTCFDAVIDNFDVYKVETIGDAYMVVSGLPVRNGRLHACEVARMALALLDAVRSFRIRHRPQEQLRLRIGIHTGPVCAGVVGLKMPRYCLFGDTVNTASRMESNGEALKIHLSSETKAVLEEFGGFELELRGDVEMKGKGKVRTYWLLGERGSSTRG
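HEK293 cells stably expressing human Npr1 and cGMP GloSensor pGS-40F, loaded 2 h with 2% GloSensor reagent, given compound 30 min at room temperature. Luminescence read before and 20 min after 0.1 nM hNppA.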
FLuc inh: Photinus pyralis luciferase inhibition; purified P. pyralis luciferase, luminescence, biochemical; Potency, µM (highest dose often 115 µM), actives largely listed as inhibitors; 76,000 tested, 2.5% active; note: % is set by controls: 0 for no effect and ±100 for the full control effect; nearly all actives have a fitted effect of over 65% in size
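Purified 10nM P. pyralis luciferase with 10uM D-luciferin and 10uM ATP in 50mM Tris acetate pH 7.5, 10mM Mg acetate, 0.01% Tween-20, 0.05% BSA. qHTS titration; luminescence read by CCD imager.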
NPR1 antag cnf: hNpr1 antagonism, confirmation assay. AID 1347044. shares compounds with hNpr1 antagonist. HEK293 hNpr1 cGMP GloSensor luminescence, ANP-stimulated. Potency, µM (highest dose often 57.6 µM), for the others: at the top dose activity change, negative = inhibition, hits mostly inhibitors. 1,400 tested, 76% active; calls by dose curve; note: nearly all actives have a fitted effect of over 70% in size
Npr2 selectivity: hNpr2 antagonism, selectivity versus Npr1; shares compounds with hNpr1 antagonist; HEK293 hNpr2 GloSensor cGMP luminescence, CNP-stimulated; Potency, µM (doses to about 57.6 µM), for inactives: at the highest dose activity change, negative = inhibition, usual class: inhibitors; 1,400 tested, 67% active; AID 1347046; calls by dose curve; note: nearly all actives have a fitted effect of over 70% in size
FLuc inh counter: FLuc enzyme inhibition, Npr1 counter-screen; shares compounds with hNpr1 antagonist; purified FLuc enzyme, luminescence, Km substrate; Potency, µM (top dose mostly 57.6 µM), inactives show at the top dose activity change, negative = inhibition, usual class: inhibitors; 1,400 tested, 0.7% active; AID 1347047; note: 0% is about no effect
GloSensor cGMP: reduces cGMP signal in GloSensor control cells; shares compounds with hNpr1 antagonist; HEK293 GloSensor cGMP, SNP-stimulated, luminescence; Potency, µM (titrated, usually from 57.6 µM), inactives show top-dose activity change, negative = inhibition, actives largely listed as inhibitors; 1,400 tested, 69% active; AID 1347051; calls by dose curve; note: % is set by controls: 0 for no effect and ±100 for the full control effect; nearly all actives have a fitted effect of over 70% in size
* marks the source's active call; other numbers are inactive results; i = inactive; ? = inconclusive; nt = no result given; ! = not confirmed by another sample; [ ] = remark or other dose. Compounds with a hit are over-represented: about 10% of the library has one in this group of screens. Unless noted, calls come from the whole dose curve; as a rule, active = well fitted curve in the direction sought with a large enough effect; inconclusive = small, poorly fitted or top-dose-only effect, or another doubt; inactive = no such curve, though single readings can be large; an effect the other way counts as inactive or inconclusive. Potency is the fitted concentration of half-maximal effect.

SMILES | GPT2 inhibitor | HEK cytotox | NIH3T3 tox | hNpr1 antagonist | FLuc inh | NPR1 antag cnf | Npr2 selectivity | FLuc inh counter | GloSensor cGMP
Cc1ccc(Nc2ccnc(N3CCCC3C(=O)NCc3ccccc3)n2)cc1 (configuration not stated) | i | ? | ? | nt | nt | nt | nt | nt | nt
Cc1cccc2c(C3CCN(S(=O)(=O)c4c(Cl)cccc4Cl)CC3)c[nH]c12 | -11% | ? | ? | -1% | i | nt | nt | nt | nt
COc1ccc(C2(C(=O)N3CCC[C@H]3c3nc(-c4ccccc4Cl)no3)CC2)cc1 | i | ? | ? | 10µM* | i | 22µM* | 22µM* | 0% | 24µM*
CC(=O)Nc1cccc(-c2cc(-c3ccncc3)c3cncn3c2)c1 | 5%[88.5 µM] | ? | ? | -7%[70.6 µM] | i | nt | nt | nt | nt
O=C(Cc1ccccc1)N1CCCN(c2ccc3nnc(C4CC4)n3n2)CC1 | nt | 3% | -4% | nt | nt | nt | nt | nt | nt
O=C(N1CCCN(c2cc(-c3ccc(Cl)cc3)[nH]n2)CC1)C1(c2ccccc2)CC1 | ? | 40µM* | 35µM* | ? | i | 19µM* | 19µM* | 4% | 17µM*
Cc1ccc(C(=O)N[C@H]2CO[C@H]3[C@@H]2OC[C@@H]3n2nnnc2Oc2ccccc2)cc1 | -5%[88.5 µM] | ? | ? | 8.9µM* | i | 11µM* | 16µM* | 1%[86.2 µM] | 9.9µM*
O=C(N[C@H]1CO[C@H]2[C@@H]1OC[C@@H]2n1nnnc1Oc1ccc2c(c1)OCO2)c1ccc(C(F)(F)F)cc1 | i | ? | ? | 7.9µM* | i | 6.9µM* | 8.6µM* | -3% | 5.4µM*
CCc1ccc(S(=O)(=O)N2CCC(n3cnnc3COC)CC2)cc1 | -3% | -4% | -16% | -3% | i | nt | nt | nt | nt
O=C(NCCc1ccccc1)c1ccc2nnc(-c3ccc(OC(F)(F)F)cc3)n2c1 | i | ? | ? | nt | nt | nt | nt | nt | nt
O=C(NCc1ccc(F)cc1)c1cc(-c2ccc[nH]2)n[nH]1 | 2% | -20% | -26% | ? | i | nt | nt | nt | nt
O=C(NCC1CC1)c1ccc2nnc(-c3cc(C(F)(F)F)cc(C(F)(F)F)c3)n2c1 | -6% | ? | ? | nt | nt | nt | nt | nt | nt
Cc1ccc(CCNC(=O)C2CCN(c3cc(C(F)(F)F)ncn3)CC2)cc1 | i | ? | ? | ? | i | nt | nt | nt | nt
O=C(Cc1ccc2c(c1)OCO2)N1CCNc2cnc(Nc3cccc(F)c3)nc2C1 | 2%[88.5 µM] | ? | ? | 40µM* | i | 35µM* | 35µM* | 6%[86.2 µM] | 35µM*
